# Shown are actives, neighbours in structure and some others; about 3% of the full set was active somewhere.
# DAGLB inhibitor: diacylglycerol lipase beta (human) inhibition; HEK293T DAGLB membrane lysate, EnzChek fluorogenic substrate; inhibition, % at 5.17 µM; actives 0.059% (n = 340,000); AID 504411; in the data active means inhibition above about 34%;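 further: 0% = enzyme with vehicle and 100% = wells lacking enzyme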
# PAFAH1B3 FP inh: inhibitors of human PAFAH1B3 | Q15102 | recombinant PAFAH1B3, FP-rhodamine probe, fluorescence polarization | inhibition, % at 3.39 µM | actives 0.28% (n = 340,000);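 active means inhibition above the screen-wide average of all tested compounds plus 3 SD, cut at about 25% in these data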;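 further: 0% = enzyme with DMSO only and 100% = wells lacking PAFAH1B3 protein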
# Target sequence (Q15102 whole entry, looked up): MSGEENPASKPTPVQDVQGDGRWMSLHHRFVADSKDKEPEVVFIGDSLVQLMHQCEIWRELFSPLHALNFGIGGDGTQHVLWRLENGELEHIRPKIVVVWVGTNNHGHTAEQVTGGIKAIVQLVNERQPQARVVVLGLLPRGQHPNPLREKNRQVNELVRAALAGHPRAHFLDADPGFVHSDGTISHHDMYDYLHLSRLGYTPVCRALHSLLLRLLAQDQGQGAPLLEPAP
# PAFAH2 FP inh: inhibitors of human PAFAH2. recombinant PAFAH2, FP-rhodamine activity probe, fluorescence polarization. Q99487. actives 0.99% (n = 340,000). AID 492956. inhibition, % at 3.39 µM;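 active means inhibition above the mean over all tested compounds plus 3 SD, cut at about 30% in these data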;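 further: inhibitors block probe labeling of enzyme so polarization drops; 0% = enzyme with DMSO and 100% = wells lacking PAFAH2 protein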
# ATG4B inhibitor: blocks human ATG4B protease cleavage of LC3 substrate; ATG4B cleavage of LC3-PLA2, NBD-HPC fluorescence, 1 h; AID 504462; actives 0.51% (n = 340,000); inhibition, % at 8.33 µM; in the data active means inhibition above about 40%
# pPAFAH inh: pPAFAH (human) enzyme inhibition; recombinant pPAFAH, FP-rhodamine probe fluorescence polarization; AID 463082; actives 1.5% (n = 330,000); inhibition, % at 3.39 µM;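 active means inhibition above the mean inhibition across the screen plus 3 SD, cut at about 25% in these data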;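 further: inhibitors block binding of the rhodamine activity-based probe so polarization drops; 0% = enzyme with DMSO and 100% = wells lacking pPAFAH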
# PAFAH1B2 inh: inhibitors of human PAFAH1B2. recombinant PAFAH1B2, FP-rhodamine activity probe, fluorescence polarization. inhibition, % at 3.39 µM. actives 1.2% (n = 340,000). P68402. AID 492953;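 active means inhibition above the mean of all tested compounds plus 3 SD, cut at about 24% in these data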;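 further: 0% = enzyme with DMSO and 100% = wells lacking PAFAH1B2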
# Target sequence (P68402 whole entry, looked up): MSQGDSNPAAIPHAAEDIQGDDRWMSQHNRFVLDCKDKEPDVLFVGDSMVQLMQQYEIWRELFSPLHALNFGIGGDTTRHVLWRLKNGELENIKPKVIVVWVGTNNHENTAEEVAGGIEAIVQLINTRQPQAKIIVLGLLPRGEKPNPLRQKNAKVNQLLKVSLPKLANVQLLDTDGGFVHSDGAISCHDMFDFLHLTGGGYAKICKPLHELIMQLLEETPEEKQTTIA
# PAFAH2 FP conf: confirmation of human PAFAH2 inhibitors; recombinant PAFAH2, FP-rhodamine activity probe, fluorescence polarization; inhibition, % at 3.39 µM; shares compounds with PAFAH2 FP inh; actives 65% (n = 2,300); AID 493030;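 active means mean inhibition over three repeats above a set limit taken from the earlier primary screen, cut at about 30% in these data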;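 further: inhibitor blocks binding of rhodamine activity probe so polarization falls; 0% = enzyme with DMSO and 100% = wells lacking PAFAH2 protein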
# * marks the source's active call; other numbers are inactive results; nt = not tested or not shown.
SMILES,DAGLB inhibitor,PAFAH1B3 FP inh,PAFAH2 FP inh,ATG4B inhibitor,pPAFAH inh,PAFAH1B2 inh,PAFAH2 FP conf
CC(=O)c1c(C)[nH]c(C(=O)OCC(=O)Nc2ccc(Cl)cc2[N+](=O)[O-])c1C,2,-1,48*,-4,4,6,32*
CN(C)S(=O)(=O)c1cccc(NC(=O)COC(=O)/C=C/c2ccc3c(c2)OCO3)c1,-4,2,74*,-8,6,-1,62*
CCOC(=O)c1sc(N2C(=O)C(O)=C(C(=O)c3ccco3)C2c2cccc([N+](=O)[O-])c2)nc1C (stereo not drawn),17,6,42*,12,12,-2,30*
CCOc1ccc2noc3c2c1C(=O)c1ccccc1-3,-156,19,31*,4,21,18,19
COc1ccc(-c2nnc3sc(-c4ccco4)nn23)cc1OC,-3,5,9,-18,4,7,nt
O=C(COC(=O)C1=COCCO1)Nc1ccccc1,-1,1,79*,5,7,4,68*
CC(=O)Nc1ccc(N/C=C/C(=O)c2ccco2)cc1,0,-4,-4,-8,3,3,nt
Cc1ccc(NC(=O)CCC(=O)NNC(=O)COc2ccc([N+](=O)[O-])cc2)c(C)c1,4,6,-3,6,nt,-3,nt
Cc1nc2ccccc2n(CC(=O)Nc2cc(Cl)cc(Cl)c2)c1=O,-5,7,-1,-1,-11,2,nt
Cc1ccccc1NC(=O)COC(=O)c1ccc(C)c(S(=O)(=O)N2CCCCC2)c1,-3,nt,nt,nt,nt,nt,nt
CCOc1ccc(S(=O)(=O)/N=C(/Nc2ccc(C(C)=O)cc2)c2ccccc2)cc1,0,9,57*,-12,8,-1,41*
O=C(OCc1nnc(-c2ccc(Br)cc2)o1)c1ccco1,3,10,54*,5,1,1,42*
Cn1cncc1C#Cc1c(C=O)[nH]c2ccccc12,-2,6,6,2,6,8,nt
CC(OC(=O)c1c[nH]c2ccccc12)C(=O)N1CCCC1 (stereo not drawn),-1,6,1,-5,3,4,nt
C/C(=N\Nc1ccc(S(=O)(=O)Nc2ccccc2)cc1[N+](=O)[O-])c1ccncc1,nt,nt,nt,nt,14,nt,nt
Cc1ccc(NC(=O)COC(=O)/C=C/c2cccs2)cc1,-6,-4,80*,2,6,-3,73*
COc1ccccc1CCC(=O)OCC(=O)Nc1cccc(S(=O)(=O)N2CCOCC2)c1,-5,6,73*,-6,13,-6,66*
N#Cc1ccccc1Sc1ccccc1C(=O)OCC(=O)NC12CC3CC(CC(C3)C1)C2,-7,2,50*,2,3,3,47*
Cc1ccc(C(=O)c2ccccc2C(=O)OCC(=O)NCCc2ccccc2)cc1,-1,5,9,-3,4,7,nt
Cn1c(SCC(=O)N/N=C/C=C\c2ccco2)nc2ccccc21,-3,1,7,-3,10,0,nt
O=C(O)CCCN1C(=O)/C(=C/c2ccc(-c3nc4ccccc4s3)o2)SC1=S,3,6,50*,-5,19,15,51*
O=C(OCn1nnc2ccccc2c1=O)c1cccs1,-1,5,47*,-2,7,6,37*
Cc1ccc(C(=O)OCC(=O)NC(=O)c2cccn2C)cc1,0,2,47*,10,4,3,38*
O=C(COC(=O)c1cccs1)Nc1ccc(F)c(F)c1,-1,4,79*,-10,9,-1,81*
CSc1cccc(NC(=O)Cc2ccccc2[N+](=O)[O-])c1,-2,13,2,-1,-1,1,nt
SMILES,DAGLB inhibitor,PAFAH1B3 FP inh,PAFAH2 FP inh,ATG4B inhibitor,pPAFAH inh,PAFAH1B2 inh,PAFAH2 FP conf
COc1cccc(CNC(=O)COC(=O)c2ccc(-c3ccc(O)cc3)cc2)c1,-3,nt,nt,nt,nt,nt,nt
CN(Cc1ccccc1)C(=O)COC(=O)COc1ccc(Cl)cc1,-4,3,3,5,24,8,nt
O=c1oc(-c2ccc(Cl)cc2[N+](=O)[O-])nc2ccccc12,-18,nt,nt,nt,nt,nt,nt
CCOC(=O)c1c(NC(=O)/C=C\C(=O)O)sc(C)c1-c1ccccc1,12,2,5,5,19,9,nt
COc1ccc(C(=O)NCCCNC(=O)c2ccccn2)cc1Br,-7,1,5,1,-2,2,nt
CCOC(=O)c1ccccc1NC(=O)C1CCCO1 (stereo not drawn),-1,3,42*,-2,8,-2,1
O=C(COC(=O)c1ccc2ncsc2c1)Nc1ccccc1Br,-17,6,63*,-3,-5,0,43*
CCOC(=O)c1c(NC(=O)C2C3C=CC(C3)C2C(=O)O)sc2c1CCCC2 (stereo not drawn),7,-4,12,-5,2,10,nt
FC(F)(F)c1ccc(-n2cnc3ccccc32)nc1,-2,-4,2,2,7,0,nt
C[n+]1cccc2cccc([O-])c21,-2,12,13,-7,nt,10,nt
CC1=NNC(=O)C1CC(=O)N/N=C/C(C)=C/c1ccccc1 (stereo not drawn),2,-4,-3,-6,0,-2,nt
Cc1ccc(C(=O)ONc2ccc(N=NC(=O)c3ccccc3O)cc2)cc1,0,10,45*,8,-6,6,22
CCOc1ncccc1C(=O)OCC(=O)Nc1cccc(S(N)(=O)=O)c1,-1,3,33*,0,6,-3,15
O=c1oc(-c2cccs2)nc2c1cnn2-c1ccccc1,5,0,66*,3,18,3,54*
O=C1c2cccc3cccc(c23)C(=O)N1OS(=O)(=O)c1ccc(Cl)cc1,-1,10,33*,-10,5,3,34*
O=C(COC(=O)c1ccc(F)cc1F)Nc1cccc(S(=O)(=O)N2CCOCC2)c1,0,-8,34*,-15,nt,3,35*
O=C(CSc1nnc(COc2ccc(Cl)cc2)o1)N1CCCCC1,-1,18,7,-4,6,20,nt
NC(=O)Nc1ccc(C(=O)OCC(=O)c2c[nH]c3ccccc23)cc1,1,11,36*,11,7,1,30
